Inconclusive results are not listed. Active and inactive are the calls of the source. Calls come from the whole dose curve; as a rule, active = well fitted inhibition curve with a large enough effect; inconclusive = small, poorly fitted or top-dose-only effect; inactive = no such curve, though single readings can be large or run the other way.
Experiment: BET inhibitor-based combinations targeting novel dependencies in MECOM-rearranged (r) AML: MV-4-11 cell line (AID 2202233); note: nearly all actives have a fitted effect of over 45% in size
Conditions: MV-4-11 AML viability, CellTiter-Glo luminescence, 48 h; series mostly up to 46 µM
Description: Ecotropic viral insertion site 1 (EVI1) is located on chromosome 3q26.2 as part of the MECOM (MDS and EVI1 complex) locus. Under normal hematopoiesis, EVI1 is a regulator of hematopoietic stem cell maintenance and self-renewal and EVI1 levels decrease as the cells differentiate. In approximately 5-10% of de novo acute myeloid leukemia (AML) EVI1 is aberrantly expressed, including Chromosomal inv(3)(q21;q26.2) or t(3;3)(q21;q26.2) alterations (MECOM-r) that account for about 50% of AML with EVI1 overexpression 31. AMLs with high levels of EVI1 have a poor prognosis and an overall survival time averaging between 10-14 months. EVI1 overexpression confers resistance in leukemia cells, highlighting the need to develop new targeted therapies for EVI1 overexpressing AMLs. Here, we performed an unbiased chemical drug screening by evaluating the single agent activity of a collection of 2,480 oncology-focused, approved and investigational drugs (NCATS Mechanism Interrogation Plates, MIPE v5.0) against a panel of seven AML cell lines. These included four MECOM-r cell-lines (AML-191, AML-194, UCSD-AML1 and HNT-34) and three non-MECOM-r AMLs (MV4-11, OCI-AML3 and SET-2). Exploiting the mechanistic redundancy built in the library, we identified target-level sensitivities in MECOM-r AML cells and relative activity as compared to other AML subtypes.
A collection of 2480 mechanistically annotated dugs (MIPE v5.0) was used to screen four 3q26.2 rearranged AML cell lines and three non-3q26.2 rearranged AML cell lines. This library purposely exploits redundancy by including multiple inhibitors of key onco-targets, while simultaneously encompassing mechanistic diversity, targeting more than 800 distinct mechanisms of action. Briefly, cells were seeded in 5 uL of growth media using a Multidrop Combi dispenser into 1536 well white polystyrene tissue culture treated plates (Corning) at a density of 500cells/well. For each cell-line, for each of the 2480 drugs in MIPE v5.0 library, an 11-point dose curve was generated via a 1536 pin-tool. Plates were incubated for 48 hr at standard incubator conditions, covered by a stainless steel gasketed lid to prevent evaporation. Cell viability was determined by luminescence based, Cell Titer Glo assay (Promega). In detail, 3 uL of Cell Titer Glo were added to each well and plates were incubated at room temperature for 15 min with a stainless-steel lid in place. Luminescence readings were taken using a Viewlux (PerkinElmer) with a 2 s exposure time per plate. Compound dose-response curves were normalized to DMSO and empty well controls on each plate. Quantitative drug activity data from dose-response curves was determined utilizing area Under the Curve (AUC) and Z-transformed AUC (Z-AUC, a mean-centering transformation applied to each individual cell-line screened).
Potency is the fitted concentration of half-maximal effect.

| SMILES | Potency | outcome |
| --- | --- | --- |
| CN1C(=O)CCS(=O)(=O)C1c1ccc(Cl)cc1 (stereo not given) | inactive | – |
| COCC1(CO)C(=O)C2CCN1CC2 (stereo not given) | 10.5 µM (active) | – |
| COc1cc2cc(c1Cl)N(C)C(=O)C[C@H](OC(=O)C(C)C)[C@]1(C)O[C@@H]1[C@H](C)[C@@H]1C[C@@](O)(NC(=O)O1)[C@H](OC)/C=C/C=C(\C)C2 | inactive | – |
| CC1=C(O)C(=O)C=C2C1=CC=C1[C@@]2(C)CC[C@@]2(C)[C@@H]3C[C@](C)(C(=O)O)CC[C@]3(C)CC[C@]12C | 0.662 µM (active) | – |
| O=C(CBr)N1CC([N+](=O)[O-])([N+](=O)[O-])C1 | 34 µM (active) | – |
| COc1ccc2c(c[n+](C)c3c4cc5c(cc4ccc23)OCO5)c1OC | 5.25 µM (active) | – |
| CC(C)c1cccc(C(C)C)c1O | inactive | – |
| CC(=O)O[C@@]12CO[C@@H]1C[C@H](O)[C@@]1(C)C(=O)[C@H](O)C3=C(C)[C@@H](O)C[C@@](O)([C@@H](OC(=O)c4ccccc4)[C@H]21)C3(C)C | 23.5 µM (active) | – |
| CN(C)CCN(C)CCc1ccc(Cl)c(Cl)c1 | inactive | – |
| O=C(N[C@H]1CN2CCC1CC2)c1ccc(Cl)cc1 | inactive | – |
| Cc1c(C(=O)Nc2cccc(C(F)(F)F)c2)cc(-c2ccccc2)n1CCCN1CCOCC1 | 20.9 µM (active) | – |
| Cn1c(CCCCCCC(=O)NO)nc2cc(N(CCCl)CCCl)ccc21 | 1.48 µM (active) | – |
| COC[C@H]1OC(=O)c2coc3c2[C@@]1(C)C1=C(C3=O)C2CCC(=O)[C@@]2(C)C[C@H]1OC(C)=O (stereo not given in full) | 5.25 µM (active) | – |
| O=C(O)CNC(=O)C1C(=O)N(C2CCCCC2)C(=O)N(C2CCCCC2)C1=O | inactive | – |
| COc1cc(C)[nH]c(=O)c1CNC(=O)c1c(C)n([C@H](C)C2CCN(CC(F)(F)F)CC2)c2ccccc12 | inactive | – |
| NCC1(CC(=O)O)CCCCC1 | – | inactive |
| CC[C@@H](C(N)=O)N1CCCC1=O | inactive | – |
| Cc1sc2c(c1C)C(c1ccc(Cl)cc1)=NC(CC(N)=O)c1nnc(C)n1-2 (stereo not given) | 0.0661 µM (active) | – |
| CCOc1ccccc1-n1c(C(C)N2CCN(C(=O)COc3ccc(Cl)cc3)CC2)nc2ccccc2c1=O (stereo not given) | 3.32 µM (active) | – |
| NC(=O)[C@@H](CC1CC1)[C@@H](CCC(F)(F)F)C(=O)N[C@H]1N=C(c2ccccc2)c2cccc(F)c2NC1=O | inactive | – |

| SMILES | Potency | outcome |
| --- | --- | --- |
| COc1ccc(C(=O)c2c(C)n(CCN3CCOCC3)c3cc(I)ccc23)cc1 | 8.33 µM (active) | – |
| CC[C@H]1/C=C\C=C/C[C@@H](C)[C@H](O)[C@@](C)(O)C(=O)[C@@H](C)[C@H](O)[C@@H](C)C(=O)[C@@H](C)[C@H](O)[C@@H](C)/C=C\C(=O)O[C@@H]2[C@H](C)[C@H](CC1)O[C@]1(CC[C@H](C)[C@H](C[C@@H](C)O)O1)[C@H]2C | 0.0263 µM (active) | – |
| C[C@@H](C1CC[C@@]2(O)C3=CC(=O)[C@@H]4C[C@@H](O)[C@@H](O)C[C@]4(C)[C@H]3CC[C@]12C)[C@H](O)CCC(C)(C)O (stereo not given in full) | inactive | – |
| COC(=O)[C@@]12OC[C@]34[C@H]([C@@H](O)[C@@H]1O)[C@@]1(C)CC(=O)C(O)=C(C)[C@@H]1C[C@H]3OC(=O)[C@H](OC(=O)/C=C(\C)C(C)C)[C@@H]24 | 0.003 µM (active) | – |
| C[C@H]1CCC/C=C/C2C[C@H](O)C[C@H]2[C@H](O)/C=C/C(=O)O1 (stereo not given in full) | 0.263 µM (active) | – |
| O=C(Oc1ccc([N+](=O)[O-])cc1)N1CCC(C(O)(c2ccc3c(c2)OCO3)c2ccc3c(c2)OCO3)CC1 | inactive | – |
| CCOP(=O)(OCC)C(C)NC(=O)N(CCCl)N=O (stereo not given) | inactive | – |
| C[C@@H]1CN(Cc2ccc(F)cc2)CCN1C(=O)COc1ccc(Cl)cc1NC(N)=O | 14.8 µM (active) | – |
| Cn1cc(C2=C(c3cn(C4CCN(Cc5ccccn5)CC4)c4ccccc34)C(=O)NC2=O)c2ccccc21 | 4.68 µM (active) | – |
| N[C@@H](Cc1ccc(N(CCCl)CCCl)cc1)C(=O)O | 1.48 µM (active) | – |
| CCN(CC)C(=O)c1ccc(C2=CC3(CCNCC3)Oc3cccc(O)c32)cc1 | inactive | – |
| C/C1=C/C[C@@H](/C(C)=C/c2csc(C)n2)OC(=O)C[C@H](O)C(C)(C)C(=O)[C@H](C)[C@@H](O)[C@@H](C)CCC1 | 0.148 µM (active) | – |
| CC1(N2CCC(n3c([C@@H]4CCCNC4)nc4ccccc43)CC2)CCCCCCC1 | 16.6 µM (active) | – |
| COC(=O)[C@]12CCC(C)(C)C[C@H]1[C@H]1C(=O)C=C3[C@@]4(C)C=C(C#N)C(=O)C(C)(C)[C@@H]4CC[C@@]3(C)[C@]1(C)CC2 | 0.417 µM (active) | – |
| COc1cc(C)[nH]c(=O)c1CNC(=O)c1c(C)n([C@H](C)C2CCOCC2)c2ccccc12 | inactive | – |
| CCNC(=O)C[C@@H]1N=C(c2ccc(Cl)cc2)c2cc(OC)ccc2-n2c(C)nnc21 | 0.468 µM (active) | – |
| COC(=O)[C@@H](N)CCCN=C(N)N[N+](=O)[O-] | inactive | – |
| O=c1[nH]c2ccccc2n1C1CCN(Cc2ccc(-c3[nH]c4cc5ncnc5cc4nc3-c3ccccc3)cc2)CC1 | 14.8 µM (active) | – |
| C[C@H]1[C@H](O)[C@@H](C)/C=C/C=C/CC/C=C/C=C/C=C/C=C/[C@H](O[C@@H]2O[C@H](C)[C@@H](O)[C@H](N)[C@@H]2O)C[C@@H]2O[C@](O)(C[C@@H](O)[C@H](O)CC[C@@H](O)C[C@@H](O)C[C@@H](O)CC(=O)O[C@H]1C)C[C@H](O)[C@H]2C(=O)O | inactive | – |
| COC1=C[C@@H]2[C@@H]3Cc4ccc(OC)c(O)c4[C@]2(CCN3C)CC1=O | inactive | – |
